This is an account of results in PubChem BioAssay AID1376 (SRMLSC, 2008).

The structures appear in SMILES notation. Values joined by “and” are separate entries in the source; they are usually repeats but may differ in a detail not shown here. Equal values may be shown once. About 530 (0.24%) of roughly 220,000 compounds were called active. Rule as the data show it: active = inhibition above about 13%; inconclusive = no clear call, values can overlap the other calls; inactive = below that. Only a selection was taken, and actives are over-represented in it overall. Potency and affinity values are given separately.

The target in this test is Bifunctional protein GlmU (Mycobacterium tuberculosis (strain ATCC 25618 / H37Rv)) (UniProt P9WMN3). Briefly: inhibition of mycobacterial GlmU enzyme – biochemical, glucosamine-1-phosphate acetyltransferase (AID 1376).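 Also: 0% = complete reaction with vehicle and 100% = reaction without substrate.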 To be noted: M. tuberculosis GlmU acetyltransferase enzyme assay; active compounds read high;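 tested at 30 µM in the primary screen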.
Chain of Bifunctional protein GlmU (Mycobacterium tuberculosis (strain ATCC 25618 / H37Rv)) (P9WMN3 whole entry, looked up): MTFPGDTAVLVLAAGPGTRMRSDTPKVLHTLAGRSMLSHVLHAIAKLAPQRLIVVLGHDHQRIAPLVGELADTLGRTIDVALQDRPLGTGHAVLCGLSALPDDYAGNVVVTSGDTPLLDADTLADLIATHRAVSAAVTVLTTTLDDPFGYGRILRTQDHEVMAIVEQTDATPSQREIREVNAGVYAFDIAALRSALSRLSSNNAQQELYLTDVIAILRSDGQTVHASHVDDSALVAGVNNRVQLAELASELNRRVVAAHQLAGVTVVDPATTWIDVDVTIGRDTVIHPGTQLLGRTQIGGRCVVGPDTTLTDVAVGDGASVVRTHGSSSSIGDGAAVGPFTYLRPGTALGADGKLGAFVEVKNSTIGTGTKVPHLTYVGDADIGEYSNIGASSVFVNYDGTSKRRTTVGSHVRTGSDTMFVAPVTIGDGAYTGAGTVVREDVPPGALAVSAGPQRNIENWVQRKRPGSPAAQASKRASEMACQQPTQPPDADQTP
Regarding `Cc1ccc(-c2cc(O)cc3sc(=O)oc23)cc1C`, the inhibition was -5.89% (inactive). Then `CCN1CCN(c2cc(C)c3cc(NC(=O)c4cnccn4)ccc3n2)CC1`, with -5.83% (inactive); and `CCC(=O)NC1CCN(C(=S)NC)CC1`, with -4.03% (inactive). Then `CCc1cc2c(SCC(=O)c3ccccc3)ncnc2s1`, with -3.16% (inactive); and `O=[n+]1c2c(n([O-])c3c1CCC3)CCCC2`, with -2.34% (inactive); and `O=C(O)c1nc2ccccc2nc1C(=O)O`, with -0.04% (inactive). `CCOC(=O)N1CCC(NC(=O)c2cccn3c(=O)c4cc(Br)ccc4nc23)CC1`: the inhibition is 3.26% (inactive). In the case of `Cc1ccc(-n2nc3c(c2NC(=O)CCC2CCCCC2)CS(=O)C3)cc1` (configuration not stated), the inhibition is 4.09% (inactive). Then `O=c1cc(O)c2ccc(O)cc2o1`, with 4.26% (inactive); and `COc1ccc2c(c1)c(C(=O)CN1CCC3(CC1)OCCO3)c(C)n2C`, with 13% (active). With `CC(=O)c1ccc(C)cc1OC(=O)c1cccc(F)c1`, the inhibition is 3.37% (inactive).

Consider `Cc1ccc(C(=O)C2CCN(CC(=O)NC3CCCCC3)CC2)cc1`, for which the inhibition was 1.4% (inactive).

Take `COc1cc(/C=C(\C#N)c2nc3ccccc3[nH]2)cc(OC)c1O`: the inhibition was 4.95% (inactive). On to `CCn1c(NC(=O)c2ccc(COc3ccc(C)cc3[N+](=O)[O-])o2)nc2ccccc21`, for which the inhibition was 15.2% (active).

Regarding `O=[N+]([O-])c1ccc(Oc2ccc(S(=O)(=O)N3CCCCC3)cc2)cc1`, the inhibition is -0.28% (inactive). On to `CCCNC(=O)c1nnsc1S(=O)(=O)c1ccc(Cl)cc1`, for which the inhibition is 10.7% (inactive).

Regarding `COC(C(=O)NCc1ccc(C)cc1)c1ccccc1` (configuration not stated), the inhibition was -0.55% (inactive). Consider `Cc1ccc(S(=O)(=O)N(C)C/N=C(\N)N[N+](=O)[O-])cc1`, for which the inhibition was -3.35% (inactive). Under `CC(C)CCN1CCN(CC#Cc2ccccc2)CC1CCO` (configuration not stated) stands -6.43% (inactive); under `O=C(Nc1ccccc1Br)C1CCN(C(=O)Cc2ccccc2)CC1`, -6.58% (inactive). In the case of `CCCCCC(=O)c1c(C)[nH]c(C(=O)OCC)c1C`, the inhibition was 2.82% (inactive). On to `COc1cc(/C=N/Nc2nc3ccccc3s2)cc([N+](=O)[O-])c1O`, for which the inhibition is 13.2% (active).

With `CC(C)NC(=O)c1ccccc1NC(=O)CS(=O)(=O)Cc1ccccc1`, the inhibition is -2.67% (inactive).

`C=CCn1c(-c2c(C)nc3cc(C)ccn23)n[nH]c1=S`: the inhibition is 0.98% (inactive). Regarding `S=c1[nH]nc(-c2ccncc2)n1/N=C/C=C/c1ccco1`, the inhibition was 13.6% (active). Under `N/C(=N\O)c1ccc(NC(=O)c2cccs2)cc1` stands 4.24% (inactive); under `CNC(=S)Nc1ccc(Nc2ccccc2)cc1`, 1.36% (inactive). Under `Cc1noc(NS(=O)(=O)c2ccc(N/C=C\C(=O)c3ccc(F)cc3)cc2)c1C` stands 4.6% (inactive); under `CSC1=NCCN1C(=O)c1c(-c2ccccc2Cl)noc1C`, -1.36% (inactive).

Regarding `Cc1ccc(N2NC(=O)/C(=C/c3ccc(-c4ccc(Cl)c(C(=O)O)c4)o3)C2=O)cc1`, the inhibition was 7.4% (inactive). Under `COc1ccc(NC2=C(Cl)C(=O)N(c3ccccc3)C2=O)c(OC)c1` stands 4.46% (inactive); under `O=C(O)Cn1nc(-c2ccc(F)cc2)oc1=O`, -1.78% (inactive). Then `CCC(C)(NC(=O)c1ccccn1)C(=O)NC1CCCC1` (configuration not stated), with -1.49% (inactive). In the case of `O=C(CCc1nc2ccccc2[nH]c1=O)OCc1ccc(S(=O)(=O)N2CCOCC2)cc1`, the inhibition was 1.61% (inactive).

Regarding `O=C(Nc1cccc(O)c1)c1cc2nc(-c3ccccc3)cc(-c3ccccc3)n2n1`, the inhibition was 1.52% (inactive). Under `N#Cc1c(Nc2ccccc2Cl)s[nH]c1=O` stands 0.08% (inactive); under `CC(C)=C1C(=O)NN(c2cccc(Cl)c2)C1=O`, 3.03% (inactive). Under `Oc1cccc2cc3cccc(O)c3c(O)c12` stands -0.27% (inactive); under `N=C1S/C(=C\c2ccco2)C(=O)N1c1ccc2c(c1)OCO2`, 5.07% (inactive); under `O=[N+]([O-])c1cccnc1N1CCCCC1`, 13.3% (active).

`CCCCOC(=O)C1CN(c2ccccc2)N=C1C(C)=O` (configuration not stated): the inhibition is 3.69% (inactive). On to `CC(OC(=O)c1ccco1)C(=O)NC1CCCCC1` (configuration not stated), for which the inhibition is -0.47% (inactive). Consider `Cc1cc(/C=c2/sc3nc4ccccc4n3c2=O)c(C)n1-c1ccccn1`, for which the inhibition was 6.87% (inactive). Then `CC1(C)CC(=O)C=C(NNC(=O)c2cccnc2)C1`, with -2.32% (inactive); and `O=C(O)C1CCCCC1C(=O)Nc1ccccc1Cl` (configuration not stated), with -0.88% (inactive). Under `CC(C(=O)NN)n1nnc(N2CCOCC2)n1` (configuration not stated) stands -4.73% (inactive); under `CCCCn1c(SCC(=O)NCc2ccco2)nc2ccc(N3CCOCC3)cc2c1=O`, 5.76% (inactive). Turning to `O=C(/C=C/c1ccco1)Nc1cccnc1Cl`, the inhibition was 0.97% (inactive).

For `O=C(c1cc2cc(Cl)cc(Cl)c2oc1=O)N1CCOCC1`, the inhibition was -1.07% (inactive). For `CCCCCNC(=O)c1ccc2c(=O)[nH]c3c(C(=O)NCC4CCCO4)sc(=S)n3c2c1` (configuration not stated), the inhibition was -1.14% (inactive) and 8.81% (inactive).

For the molecule `CCN(CC)CCN(Cc1cc2cc3c(cc2[nH]c1=O)OCCO3)C(=O)NC1CCCCC1`, the inhibition was 4.4% (inactive).

For `Cc1sc2ncnc(OCC(=O)N3CCN(S(=O)(=O)c4ccccc4)CC3)c2c1C`, the inhibition is -1.45% (inactive).

For `O=C(CN1CCN(Cc2ccccc2)CC1)N/N=C/c1cccnc1`, the inhibition was 1.02% (inactive). Then `COc1ccc(C(=O)N/C(=C\c2cccc3ccccc23)C(=O)N2CCN(C)CC2)cc1OC`, with 0.44% (inactive); and `Cc1ccccc1C(=O)N1CCN(c2ccc([N+](=O)[O-])c(NCc3cccnc3)c2)CC1`, with 14.5% (active). For `O=C(O)c1cccc(N/N=C/c2ccc(-c3ccccc3)cc2)c1`, the inhibition is -0.74% (inactive). Consider `CC(=O)N1CC=CC1(C)C(=O)NCc1cc(F)cc(C(F)(F)F)c1` (configuration not stated), for which the inhibition is -2.53% (inactive).

In the case of `Cc1ccc(C(c2c(O)nc3n(c2=O)CCS3)c2c(O)nc3n(c2=O)CCS3)cc1`, the inhibition was -1.5% (inactive).

Regarding `COc1ccc(C2CC(c3ccc(F)cc3)Nc3nc(N)nn32)cc1` (configuration not stated), the inhibition is 20% (active). As for `Cc1cccc(NC(=O)CCc2ccc(S(=O)(=O)NC3CCCCC3)cc2)c1`, the inhibition is 4.56% (inactive). Under `CCc1nc(SCC(=O)N2CC(=O)Nc3ccccc32)c2c(C)c(C)sc2n1` stands 14.6% (active). Under `COc1cc(NC(=O)CCCSc2nc(-c3ccco3)cc(C(F)(F)F)n2)cc(OC)c1OC` stands -3.07% (inactive); under `CCOC(=O)Cn1c(-c2ccccc2)ccc(C#N)c1=O`, -5.69% (inactive); under `CSc1ncccc1C(=O)OCC(=O)NC1CCS(=O)(=O)C1` (configuration not stated), 3.34% (inactive).

In the case of `CCO[C@@H]1OC(C(=O)Nc2ccccc2)=C[C@H](c2ccc(Br)cc2)[C@H]1CCCO`, the inhibition was 1.98% (inactive). Under `CSC1=NSC2=NC(=O)/C(=C/c3coc4ccc(O)cc4c3=O)C(=N)N12` stands 21.3% (active); under `Cc1ccccc1NC(=S)N(CCN(C)C)C(C)c1ccco1` (configuration not stated), -1.1% (inactive). As to `Cc1c(Br)c(O)c(Br)c2sc(=O)oc12`, the inhibition is 14.6% (active). Consider `COc1ccc(C(=O)N/N=C(\C)c2ccc3c(c2)C2C=CCC2C(c2ccccc2)N3)cc1` (configuration not stated), for which the inhibition is 7.99% (inactive). Turning to `Clc1ccc(N=c2ssnc2Cl)cc1`, the inhibition was 19.9% (active). Under `Cn1c(SCC(N)=O)nnc1C1CCN(C(=O)NCc2ccccc2)CC1` stands 2.81% (inactive); under `O=C1c2cccc(O)c2C(=O)c2c(O)cccc21`, 6.42% (inactive). Under `Cc1[nH]c(=O)[nH]c(=O)c1/C=N/NC(=O)[C@H](C)NC(=O)OC(C)(C)C` stands 12.9% (active). Consider `FC(F)(F)c1cnc(NNC(=S)Nc2cccnc2)c(Cl)c1`, for which the inhibition is 2.72% (inactive). Under `COc1ccc(Nc2ccccc2C(=O)O)cc1` stands -1.06% (inactive); under `CCc1ccccc1Nc1nc(N)nc(COC(=O)c2cccn2C)n1`, 13.1% (active); under `Cc1ccc(C(=O)NCC(=O)OCC(=O)c2ccc(C)c([N+](=O)[O-])c2)cc1`, -3.78% (inactive). Under `COc1ccc(/C=N/NC(=O)c2ccc(CN3C(=O)c4cccc5cccc3c45)cc2)cc1O` stands -5.54% (inactive); under `COC(=O)c1sc(N2C(=O)C(=O)/C(=C(/O)c3ccc(C)cc3)C2c2ccco2)nc1C` (configuration not stated), -0.75% (inactive); under `O=C(NC12CC3CC(CC(C3)C1)C2)c1ccccc1`, -3.83% (inactive). Then `CC(C)Oc1ccc(C2CCC(=O)NC2=O)cc1` (configuration not stated), with 13.8% (active); and `Nc1nonc1C(=O)N/N=C/c1ccc(-c2cccc([N+](=O)[O-])c2)o1`, with 1.58% (inactive); and `Cc1cccc(Cn2cccc2/C=C2/C(=N)N3C=CSC3=NC2=O)c1`, with -1.25% (inactive).

For `COc1ccc(S(=O)(=O)NC2CC(C)(C)NC(C)(C)C2)c(C)c1C`, the inhibition was 13.6% (active). Then `COc1ccc(OCc2ccc(C(=O)O)cc2)cc1`, with -5.61% (inactive); and `COc1cccc(C2=NOC(C(=O)Nc3cc(OC)c(OC)c(OC)c3)C2)c1` (configuration not stated), with -0.12% (inactive).

As to `COC(=O)Cc1ccc(NC(=S)NCCCO)cc1`, the inhibition was 13.5% (active).

On to `c1ccc(CSc2nnc(-c3cccs3)n2Cc2ccco2)cc1`, for which the inhibition is -1.39% (inactive). As for `CC1CC(=O)c2c(cc3c(-c4c(O)cc(O)c5c(O)c6c(cc45)OC(C)CC6=O)c(O)cc(O)c3c2O)O1` (configuration not stated), the inhibition is 18.9% (inactive). Under `O=C1NC(=S)S/C1=C/c1ccc(N2CCOCC2)o1` stands 11.4% (inactive); under `COc1ccc(C(C(=O)NC(C)(C)C)N(CC2CCCO2)C(=O)CCC(=O)Nc2cc(C)on2)cc1` (configuration not stated), 16.9% (active). For `Cc1nonc1C(=O)N/N=C/c1cccc(O)c1`, the inhibition was -5.8% (inactive).

In general, inhibition refers to the relative decrease from the control value, in per cent.
